Results reported in the supplement of paper PMC7411054.
Structures can show the parent of a compound that is named as a salt.

Experiments:
Details in all cases: treatment time: 24 h
[1] = system: A549-ACTB-RAB5A; assay: lowest phenotypically active concentration; higher = less potent
Method in brief: (§1)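 Each of fifteen gene-edited A549, HepG2 and WPMY1 reporter lines, marked with BFP for segmentation and GFP and RFP/FusionRed, was treated in four wells at 0.3, 1, 3 or 9 µM for 24 h prior to live imaging. Normalisation of per-well live-cell features used solvent control wells. Deviation needed ≥3 of 4 wells beyond the 95th percentile of control Euclidean distances, and reproducibility needed a median replicate Pearson correlation above the 95th percentile of non-replicates. Both were required for phenotypic activity.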

[2] = system: A549-GM130-SQSTM1; assay: as above
Method in brief: as §1

[3] = system: A549-TUBA1B-RELA; assay: as above
Method in brief: as §1

[4] = system: HepG2-ACTB-RAB5A; assay: as above
Method in brief: as §1

[5] = system: WPMY1-GM130-SQSTM1; assay: as above
Method in brief: as §1

[6] = system: A549-ACTB-RAB5A; assay: phenotypically active (imaging signature differs from DMSO and reproducible) at any of 0.3-9 uM (binary (1 = active, 0 = inactive)); higher = active
Method in brief: as §1

[7] = system: A549-CANX-COX4; assay: as above
Method in brief: as §1

[8] = system: A549-GM130-SQSTM1; assay: as above
Method in brief: as §1

[9] = system: A549-TP53BP1-CLTA; assay: as above
Method in brief: as §1

[10] = system: A549-TUBA1B-RELA; assay: as above
Method in brief: as §1

[11] = system: HepG2-ACTB-RAB5A; assay: as above
Method in brief: as §1

[12] = system: HepG2-CANX-COX4; assay: as above
Method in brief: as §1

[13] = system: HepG2-GM130-SQSTM1; assay: as above
Method in brief: as §1

[14] = system: HepG2-TP53BP1-CLTA; assay: as above
Method in brief: as §1

[15] = system: HepG2-TUBA1B-RELA; assay: as above
Method in brief: as §1

[16] = system: WPMY1-ACTB-RAB5A; assay: as above
Method in brief: as §1

[17] = system: WPMY1-CANX-COX4; assay: as above
Method in brief: as §1

[18] = system: WPMY1-GM130-SQSTM1; assay: as above
Method in brief: as §1

[19] = system: WPMY1-TP53BP1-CLTA; assay: as above
Method in brief: as §1

[20] = system: WPMY1-TUBA1B-RELA; assay: as above
Method in brief: as §1

Row | Structure (SMILES) | lowest phenotypically active concentration [1] | lowest phenotypically active concentration [2] | lowest phenotypically active concentration [3] | lowest phenotypically active concentration [4] | lowest phenotypically active concentration [5] | phenotypically active [6] | phenotypically active [7] | phenotypically active [8] | phenotypically active [9] | phenotypically active [10] | phenotypically active [11] | phenotypically active [12] | phenotypically active [13] | phenotypically active [14] | phenotypically active [15] | phenotypically active [16] | phenotypically active [17] | phenotypically active [18] | phenotypically active [19] | phenotypically active [20]
1 | CC(C)OC(=O)c1cc2c(OCC(O)CNC(C)(C)C)cccc2[nH]1 (stereo not drawn) | 3 µM | 9 µM | 3 µM | 9 µM | 9 µM | 1 (active) | 0 (inactive) | 1 (active) | 1 (active) | 1 (active) | 1 (active) | 0 (inactive) | 0 (inactive) | 1 (active) | 1 (active) | 1 (active) | 1 (active) | 1 (active) | 1 (active) | 1 (active)
2 | CN1[C@@H]2CC[C@H]1C[C@@H](OC(c1ccccc1)c1ccccc1)C2 [benztropine] | 9 µM | 9 µM | 9 µM | 9 µM | 9 µM | 1 (active) | 0 (inactive) | 1 (active) | 1 (active) | 1 (active) | 1 (active) | 1 (active) | 0 (inactive) | 1 (active) | 1 (active) | 0 (inactive) | 1 (active) | 1 (active) | 0 (inactive) | 1 (active)
3 | COc1ccccc1OCCNCC(O)COc1cccc2[nH]c3ccccc3c12 (stereo not drawn) [Carvedilol] | 9 µM | 9 µM | 9 µM | 9 µM | 3 µM | 1 (active) | 0 (inactive) | 1 (active) | 1 (active) | 1 (active) | 1 (active) | 1 (active) | 1 (active) | 1 (active) | 1 (active) | 1 (active) | 1 (active) | 1 (active) | 1 (active) | 1 (active)
4 | Cc1ccc(NC(=O)c2cccc(N(C)C)c2)cc1NC(=O)c1ccc(O)cc1 | 3 µM | 3 µM | 3 µM |  |  | 1 (active) | 0 (inactive) | 1 (active) | 1 (active) | 1 (active) | 0 (inactive) | 0 (inactive) | 0 (inactive) | 0 (inactive) | 0 (inactive) | 1 (active) | 0 (inactive) | 0 (inactive) | 0 (inactive) | 0 (inactive)
5 | C[C@]1(O)C[C@@H](c2nc(-c3ccc4ccc(-c5ccccc5)nc4c3)c3c(N)nccn32)C1 [linsitinib] | 1 µM | ≤ 0.3 µM | 3 µM | 9 µM | 9 µM | 1 (active) | 0 (inactive) | 1 (active) | 1 (active) | 1 (active) | 1 (active) | 1 (active) | 1 (active) | 1 (active) | 1 (active) | 1 (active) | 1 (active) | 1 (active) | 1 (active) | 0 (inactive)
6 | COc1ccc(CNC(=O)Nc2ncc([N+](=O)[O-])s2)cc1 | 9 µM | 9 µM | 9 µM |  | 9 µM | 1 (active) | 0 (inactive) | 1 (active) | 1 (active) | 1 (active) | 0 (inactive) | 0 (inactive) | 0 (inactive) | 0 (inactive) | 0 (inactive) | 0 (inactive) | 1 (active) | 1 (active) | 1 (active) | 0 (inactive)
7 | COc1cc(OC)c2cc(-c3ccncc3)cnc2c1 [DMPQ dihydrochloride] | 9 µM | 9 µM |  |  |  | 1 (active) | 0 (inactive) | 1 (active) | 1 (active) | 0 (inactive) | 0 (inactive) | 1 (active) | 0 (inactive) | 0 (inactive) | 0 (inactive) | 0 (inactive) | 1 (active) | 0 (inactive) | 1 (active) | 0 (inactive)
8 | CNCCC(Oc1ccc(C(F)(F)F)cc1)c1ccccc1 (stereo not drawn) [fluoxetine] | 3 µM | 9 µM | 3 µM |  | 9 µM | 1 (active) | 0 (inactive) | 1 (active) | 1 (active) | 1 (active) | 0 (inactive) | 0 (inactive) | 0 (inactive) | 1 (active) | 1 (active) | 0 (inactive) | 0 (inactive) | 1 (active) | 0 (inactive) | 0 (inactive)
9 | Cc1ccc(NC2=CC(=O)c3sc(C)nc3C2=O)cc1 [Ryuvidine] | 9 µM | 9 µM | 3 µM | 3 µM | 1 µM | 1 (active) | 0 (inactive) | 1 (active) | 1 (active) | 1 (active) | 1 (active) | 0 (inactive) | 1 (active) | 1 (active) | 0 (inactive) | 1 (active) | 1 (active) | 1 (active) | 0 (inactive) | 1 (active)
10 | C[C@H]1Oc2cc(cnc2N)-c2c(nn(C)c2C#N)CN(C)C(=O)c2ccc(F)cc21 | 3 µM | 1 µM | 1 µM | 3 µM |  | 1 (active) | 0 (inactive) | 1 (active) | 1 (active) | 1 (active) | 1 (active) | 1 (active) | 1 (active) | 1 (active) | 1 (active) | 0 (inactive) | 0 (inactive) | 0 (inactive) | 1 (active) | 0 (inactive)
11 | Cn1cc(CCn2cnc(-c3cnn(C)c3)c2-c2ccc(C#N)cc2)cn1 | 9 µM | 9 µM |  |  |  | 1 (active) | 0 (inactive) | 1 (active) | 0 (inactive) | 0 (inactive) | 0 (inactive) | 0 (inactive) | 0 (inactive) | 0 (inactive) | 0 (inactive) | 0 (inactive) | 0 (inactive) | 0 (inactive) | 0 (inactive) | 0 (inactive)
12 | CSc1ccc2c(c1)N(CCC1CCCCN1C)c1ccccc1S2 (stereo not drawn) [thioridazine] | 3 µM | 3 µM | 3 µM | 9 µM | 9 µM | 1 (active) | 0 (inactive) | 1 (active) | 1 (active) | 1 (active) | 1 (active) | 1 (active) | 1 (active) | 1 (active) | 1 (active) | 1 (active) | 1 (active) | 1 (active) | 1 (active) | 1 (active)
13 | CCCS(=O)(=O)Nc1ccc(F)c(C(=O)c2c[nH]c3ncc(Cl)cc23)c1F | 3 µM | 9 µM | 9 µM | 3 µM | 9 µM | 1 (active) | 0 (inactive) | 1 (active) | 1 (active) | 1 (active) | 1 (active) | 1 (active) | 1 (active) | 1 (active) | 1 (active) | 0 (inactive) | 0 (inactive) | 1 (active) | 0 (inactive) | 0 (inactive)
14 | NC(=O)c1cccc(-c2cc(Nc3ccc(OC(F)(F)F)cc3)ncn2)c1 | 9 µM | 9 µM | 9 µM |  | 9 µM | 1 (active) | 0 (inactive) | 1 (active) | 1 (active) | 1 (active) | 0 (inactive) | 0 (inactive) | 1 (active) | 0 (inactive) | 0 (inactive) | 1 (active) | 0 (inactive) | 1 (active) | 1 (active) | 0 (inactive)
15 | O=C(O)[C@@H]1[C@H]2C[C@H]3c4[nH]c5ccccc5c4CCN3C[C@@H]2CC[C@@H]1O [Yohimbinic acid monohydrate] | 9 µM | 3 µM | 9 µM |  | 9 µM | 1 (active) | 0 (inactive) | 1 (active) | 1 (active) | 1 (active) | 0 (inactive) | 0 (inactive) | 0 (inactive) | 0 (inactive) | 0 (inactive) | 1 (active) | 1 (active) | 1 (active) | 1 (active) | 1 (active)
16 | N#C/C(=C(/N)Sc1ccc(N)cc1)c1ccccc1C(F)(F)F | 3 µM | 3 µM |  | 3 µM |  | 1 (active) | 0 (inactive) | 1 (active) | 1 (active) | 0 (inactive) | 1 (active) | 1 (active) | 1 (active) | 1 (active) | 1 (active) | 0 (inactive) | 0 (inactive) | 0 (inactive) | 1 (active) | 0 (inactive)
17 | O[C@H](CNC[C@H](O)[C@@H]1CCc2cc(F)ccc2O1)[C@@H]1CCc2cc(F)ccc2O1 [nebivolol] | 3 µM | 3 µM | 3 µM | 3 µM | 9 µM | 1 (active) | 0 (inactive) | 1 (active) | 0 (inactive) | 1 (active) | 1 (active) | 0 (inactive) | 0 (inactive) | 1 (active) | 1 (active) | 1 (active) | 1 (active) | 1 (active) | 1 (active) | 1 (active)
18 | COc1cc(NC(=O)c2cccc(-n3cc(NC(=O)Nc4cccc(C)c4)cn3)c2)cc(OC)c1OC | 9 µM | 3 µM | 9 µM | 9 µM | 9 µM | 1 (active) | 0 (inactive) | 1 (active) | 0 (inactive) | 1 (active) | 1 (active) | 0 (inactive) | 0 (inactive) | 0 (inactive) | 0 (inactive) | 0 (inactive) | 0 (inactive) | 1 (active) | 0 (inactive) | 1 (active)
19 | Fc1ccc([C@@H]2CCNC[C@H]2COc2ccc3c(c2)OCO3)cc1 [paroxetine] | 3 µM | 3 µM | 3 µM | 9 µM | 9 µM | 1 (active) | 0 (inactive) | 1 (active) | 0 (inactive) | 1 (active) | 1 (active) | 0 (inactive) | 1 (active) | 1 (active) | 1 (active) | 1 (active) | 1 (active) | 1 (active) | 1 (active) | 1 (active)
20 | CCCCCCCCCCCCC/C=C/[C@@H](O)[C@H](CO)N(C)C [N,N-Dimethylsphingosine] | 3 µM | 1 µM | 3 µM | 3 µM | 3 µM | 1 (active) | 0 (inactive) | 1 (active) | 0 (inactive) | 1 (active) | 1 (active) | 1 (active) | 1 (active) | 1 (active) | 1 (active) | 1 (active) | 1 (active) | 1 (active) | 1 (active) | 1 (active)
21 | CN1CCN(c2ccc(-c3cccc(CN4CCOCC4)c3)cc2NC(=O)c2c[nH]c(=O)cc2C(F)(F)F)CC1 | 9 µM | 9 µM | 9 µM |  | 9 µM | 1 (active) | 0 (inactive) | 1 (active) | 0 (inactive) | 1 (active) | 0 (inactive) | 0 (inactive) | 1 (active) | 1 (active) | 1 (active) | 0 (inactive) | 1 (active) | 1 (active) | 1 (active) | 1 (active)
22 | COc1ccc(Cl)cc1NC(=O)Nc1cc(C)nc2ccccc12 | 3 µM | 3 µM | 3 µM | 3 µM |  | 1 (active) | 0 (inactive) | 1 (active) | 0 (inactive) | 1 (active) | 1 (active) | 1 (active) | 1 (active) | 1 (active) | 1 (active) | 0 (inactive) | 0 (inactive) | 0 (inactive) | 0 (inactive) | 0 (inactive)
